The text below walks through data of PubChem BioAssay.

One may read the inhibition as the change of the read-out against control, counted positive when it falls.

A number with no mark means an inactive call. Active and inactive are the calls of the source.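 Rule for the calls, unless noted: active = inhibition of the reporter signal at or above 50%; inactive = inhibition below 50%.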

One assay can be described thus: blockers of RIG-like receptor reporter activation – cell-based, Sendai virus stimulus, luciferase, 10K MLSCN set, TLR/RLR signaling modifier project, primary screen (AID 602276;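 active = inhibition at or above 50% at 10 µM; inactive = inhibition below 50%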;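 note: firefly luciferase from ISG56 promoter only with Renilla not read in this screen; 0% = Sendai virus plus DMSO and 100% = medium plus DMSO without virus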). Conditions: HEK293 RL24 IRF3 luciferase reporter, at 10 µM, active compounds read high.
For the compound `COc1ccc(OCc2nc(N)nc(Nc3cccc(C)c3C)n2)cc1`, the inhibition is 4.49%.

As for `Cc1cc(NC(=O)COc2ncnc3sc(C)c(C)c23)no1`, the inhibition is 21%.

With `CCOC(=O)c1ccc(COC(=O)CCc2nc3ccccc3[nH]c2=O)o1`, the inhibition is 15.9%.

As to `COc1ccc(N2CCN(c3oc(COc4ccccc4)nc3C#N)CC2)cc1`, the inhibition is 10.1%.

The next assay is described as follows: TLR3 IRF3 reporter activation blockers – cell-based, poly I:C stimulus, luciferase, 10K MLSCN set, primary screen (AID 602277). To be noted: HEK293-TLR3 RL24 IRF3 luciferase reporter, at 10 µM, active compounds read high. (A reporter such as luciferase makes a cellular process visible.)
On to `O=C(Cc1ccc(S(=O)(=O)N2CCCC2)s1)Nc1nc2c(s1)CCCC2`, for which the inhibition was -53.9%.

As for `Cn1nnnc1SCC(=O)NCc1ccco1`, the inhibition was -15.1%.

As for `COc1cc(Cn2c(C(=O)O)cc3sccc32)cc(OC)c1OC`, the inhibition was 20.9%.

For the compound `CCOCCCNC(=O)CCNS(=O)(=O)c1ccc(C)cc1`, the inhibition is 22.8%.

As for `COc1ccc2c(c1)CCc1c(C(=O)N3CCCc4ccccc43)noc1-2`, the inhibition was -75%.

Consider `COc1ccc(OC)c(NC(=O)C2CCN(c3cc(-c4ccccc4)nc4ncnn34)CC2)c1`, for which the inhibition was 15.1%.

Regarding `CC(C)C12CN3CC(C(C)C)(CN(C1)C3c1ccc3c(c1)OCO3)C2=O` (configuration not stated), the inhibition is 20.8%.

Turning to `C/C(CC(O)(/C=N/O)c1ccccc1)=N\O` (configuration not stated), the inhibition is 15.7%.

As to `CCCCc1oc2ccccc2c1C(=O)c1cc(I)c(OCCN(CC)CC)c(I)c1`, the inhibition was 43.5%.

In the case of `Cn1cc(C(=O)NC2CCCCCCC2)c(=O)c2cc(S(=O)(=O)N3CCCC3)ccc21`, the inhibition was 24.5%.

Regarding `Cc1ccc(C2C(C#N)=C(N)Oc3cc4c(cc32)OCO4)cc1` (configuration not stated), the inhibition was 45.5%.

Take `CN(C)S(=O)(=O)c1ccc(C(=O)N2CCC(c3nc4ccccc4o3)CC2)cc1`: the inhibition is 12.2%.

With `O=C(CN1CCC(n2nnc3cc(F)ccc32)CC1)Nc1ccc2c(c1)CCC2`, the inhibition was 1.94%.

For the compound `CCOC(=O)CSc1nnc(CNC(=O)c2cccs2)n1-c1cc(OC)ccc1OC`, the inhibition is 17.5%.

Regarding `Cc1cnc(C(=O)NCCc2ccc(S(=O)(=O)NC(=O)NC3CCCCC3)cc2)cn1`, the inhibition was 21.2%.

`O=C(CCn1c(=O)sc2ccccc21)NC1=NCCS1`: the inhibition is -5.87%.

For `Cc1ccc(C(C)C)c(OCCCN2CC(C)OC(C)C2)c1` (configuration not stated), the inhibition is 26.1%.

Turning to `COc1cccc(-c2cc(C(=O)Nc3cc(OC)c(OC)c(OC)c3)no2)c1`, the inhibition was -2.13%.

`O=C1NC(c2ccccc2)(C(F)(F)F)SC2=NCCCN12` (configuration not stated): the inhibition was -13.6%.

Consider `O=C(CP(=O)(CO)CO)c1ccc(Cl)cc1`, for which the inhibition was 14.2%.

With `CC(C)[N+]1(C)[C@@H]2CC[C@H]1CC(OC(=O)C(CO)c1ccccc1)C2` (some centres not stated), the inhibition is 28.4%.

Consider `CCC(=O)N1CCc2cc(Br)cc(S(=O)(=O)CCC(=O)NCC3CCCO3)c21` (configuration not stated), for which the inhibition was 9.46%.

As for `COc1cc(OC)cc(-c2nc3nc(C)c(CCC(=O)O)c(C)n3n2)c1`, the inhibition was 28.4%.

Regarding `CCOC(=O)C(CC)(CCC(=O)O)c1csc(N)n1` (configuration not stated), the inhibition is 18%.

As to `O=C1CC(=O)N(Cc2cccs2)C(=O)N1`, the inhibition was 6.01%.

As for `COc1cccc(-c2cc3nc4c(c(N5CCC6(CC5)OCCO6)n3n2)CCCC4)c1`, the inhibition is -32.3%.

Regarding `Nc1nc(C(=O)N2CCOCC2)nn1S(=O)(=O)c1ccc(Cl)cc1`, the inhibition was 15.9%.

In the case of `O=C(Nc1ccc2c(c1)OCO2)C1CCCN1C(=O)Nc1ccccc1F` (configuration not stated), the inhibition was 24.2%.

As to `CCOc1cccc(OCCOCCN2CCCC2)c1`, the inhibition was 13.2%.

Consider `COc1cccc(C(=O)Nc2cnc(NC(=O)c3ccco3)cc2C)c1`, for which the inhibition is -23.5%.

With `CC(C)(C)c1cc(C(=O)O)nn1-c1ccccc1`, the inhibition is 24.6%.

As for `COc1ccccc1OCCn1c(=O)sc2ccccc21`, the inhibition is 6.17%.

Take `COC(=O)c1c(C(=O)OC)n(CCCN)c2ccc(C)cc12`: the inhibition was 34%.

Turning to `COc1ccc(OCc2nc(N)nc(Nc3cccc(C)c3C)n2)cc1`, the inhibition is 29%.

Regarding `N=c1c(C(=O)NCc2ccc(F)cc2)cc2c(=O)n3ccccc3nc2n1CCCN1CCOCC1`, the inhibition is 69.7% (active).

Take `Cc1cc(NC(=O)COc2ncnc3sc(C)c(C)c23)no1`: the inhibition is 21.4%.

For the compound `CCOC(=O)c1ccc(COC(=O)CCc2nc3ccccc3[nH]c2=O)o1`, the inhibition is 18.3%.

As to `COc1ccc(N2CCN(c3oc(COc4ccccc4)nc3C#N)CC2)cc1`, the inhibition was 3.38%.
